Bioassay records (PubChem)
TIM10 inh = inhibits growth of TIM10 yeast strain; S. cerevisiae TIM10 strain growth, BacTiter-Glo luminescence, 24 h; AID 463195; actives 1.4% (n = 330,000); inhibition, % at 10 µM;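 active = inhibition of 40% or more at the single tested concentration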;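 also: wild-type TIM10 isogenic control strain grown at permissive 25 °C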
tim23-1 inh = inhibits growth of tim23-1 mutant yeast. S. cerevisiae tim23-1 growth, BacTiter-Glo luminescence, 24 h. inhibition, % at 20 µM. actives 1.3% (n = 330,000);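 active = growth inhibition of the mutant yeast at or above 50%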;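 also: temperature-sensitive mutant grown at 25 °C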
tim10-1 inh = growth inhibitors of tim10-1 mutant yeast | S. cerevisiae tim10-1 ts strain growth, BacTiter-Glo, 24 h | inhibition, % at 20 µM | actives 2.2% (n = 330,000) | AID 463190;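 active = inhibition of at least 40%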;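 also: mutant grown at 25 °C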
V-ATPase pH = regulators of yeast V-ATPase proton transport | AID 504577 | response, % at 10 µM | S. cerevisiae, pHLuorin cytosolic pH fluorescence | actives 0.37% (n = 350,000); in the data active = response mostly above about 7.3%, no sharp cut-off; inactive = mostly below about 5.4%; also: actives read high
NLRP3 yeast inh = NALP3 inhibition in yeast | Yeast reconstituted NLRP3/ASC/caspase-1, beta-gal luminescence, 24 h | inhibition, % at 10 µM | actives 0.39% (n = 330,000);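 active = inhibition of 50% or more; inactive = inhibition below 50%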
NALP1 inh = NALP1 inhibition. S. cerevisiae NALP1/ASC/caspase-1 growth, X-gal OD620, 72 h. inhibition, % at 10 µM. actives 0.61% (n = 280,000); in the data active = inhibition mostly above about 24%, no sharp cut-off; inactive = mostly below about 32%
tim10-1 confirm = tim10-1 yeast growth inhibition, confirmed | shares compounds with tim10-1 inh | S. cerevisiae tim10-1 ts strain growth, BacTiter-Glo, 24 h | inhibition, % at 20 µM | actives 56% (n = 7,400);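 active = inhibition of yeast growth at or above a set limit in either of two repeat tests at 20 µM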;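 also: tim10-1 mutant grown at permissive 25 °C to find synthetic lethal compounds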
Large screens that a line does not name were inactive (follow-up assays come after a bar, where shown). This is a sample that favours compounds with a hit; in the whole collection about 4.2% have one here.

CCN1CCN(c2ncnc3c2oc2nc(C(C)C)c4c(c23)CCC4)CC1	none (no result: TIM10 inh, tim23-1 inh, tim10-1 inh, V-ATPase pH, NLRP3 yeast inh)
CC1=CN2C(=N)/C(=C/c3ccco3)C(=O)N=C2S1	none
O=C1S/C(=C/c2ccc(N3CCOCC3)o2)C(=O)N1Cc1c(F)cccc1Cl	tim10-1 inh 59 | tim10-1 confirm 58
O=C1CC(Sc2nnnn2-c2ccccc2)C(=O)N1c1cccc(Cl)c1 (centres undefined)	tim10-1 inh 49.1 | tim10-1 confirm 46.6
COC(=O)C1=C(C(=O)OC)[C@@H]2N(Cc3ccccc3)c3ccccc3[C@@]23C[C@@H](C(=O)OC)N(C(=O)c2cccs2)C3=N1	tim10-1 inh 42 (no result: NALP1 inh) | tim10-1 confirm inactive
CC1=C(C(=O)N2CCOCC2)C(c2ccc(Cl)cc2)NC(=S)N1 (centres undefined)	none
COc1ccc(Oc2nnnn2-c2ccccc2)cc1	none
Cc1c(/C=N/NC(=O)CNc2ccccc2)c2ccccn2c1C(=O)c1ccccc1	tim10-1 inh 40 | tim10-1 confirm inactive
CCN1CCSc2ccc(C(=O)NCc3cccc(Br)c3)cc21	tim10-1 inh 41.3 | tim10-1 confirm 35.3
COc1ccc(CN(C)S(=O)(=O)c2ccc3c(c2)OCCO3)cc1	tim10-1 inh 47.5 | tim10-1 confirm inactive
O=C(N1CCCCCC1)n1c(Cc2ccccc2)nc2ccccc21	tim10-1 inh 41 | tim10-1 confirm 42
Cc1ccccc1C(=O)NC(=S)N(CCO)Cc1ccccc1	none
CCOc1ccc(NC(=S)N/N=C(\C)Cc2ccc(OC)cc2)cc1	none
Cc1ccc(C)c(C(=O)OCC(=O)N(C)c2ccccc2)c1	tim10-1 inh 56 | tim10-1 confirm 44
O=C(NCCC(=O)N1CCN(c2ccccc2F)CC1)c1ccco1	none (no result: NALP1 inh)
COc1ccc2[nH]c3c(c2c1)CCNC3C1CC=C(C)CC1 (centres undefined)	none
COc1ccc(CCNC(=O)CCNC(=O)c2ccc(Br)cc2)cc1OC	none
COc1ccc2oc3cc(C)[n+]([O-])c(-c4ccc(Br)cc4)c3c2c1	tim10-1 inh 42 | tim10-1 confirm inactive
CCOC(=O)N1CCN(C(=O)CCc2c(C)nc3c(c(C)nn3-c3ccc(C)c(C)c3)c2C)CC1	none | tim10-1 confirm 35
Clc1ccccc1/C=C/c1ccnc2ccccc12	tim10-1 inh 44 | tim10-1 confirm inactive
CCCOc1ccc(CSCCNC(=S)Nc2ccccc2)cc1	tim10-1 inh 46 | tim10-1 confirm inactive
CCS(=O)(=O)c1ccc2oc(SCC(=O)NC3CCCC(C)C3C)nc2c1 (centres undefined)	none
CN1CCN(c2ccccc2NC(=O)c2ccc(-c3cccc([N+](=O)[O-])c3)o2)CC1	none (no result: TIM10 inh, tim23-1 inh, tim10-1 inh, NLRP3 yeast inh)
COc1ccc(CNC(=O)c2nc(S(=O)(=O)Cc3ccccc3)ncc2Cl)cc1	tim10-1 inh 59 | tim10-1 confirm 31
COc1ccc(NC(=O)c2cc3ccccc3o2)cc1OC	none
O=C(NCc1ccccc1)c1nc(S(=O)(=O)Cc2ccccc2)ncc1Cl	tim10-1 inh 52 | tim10-1 confirm inactive
CSc1ccc(CN(C)C(=O)CSCC(=O)Nc2ccc(C)cc2)cc1	none (no result: NALP1 inh)
CC(=O)Oc1ccc2c(=O)oc(-c3ccccc3C)nc2c1	tim10-1 inh 44 | tim10-1 confirm 40
CC1(c2ccccc2)CC(C)(C)n2c(O)c(C3=NC(=S)NC3=O)c3cccc1c32 (centres undefined)	none (no result: NALP1 inh)
CCCCOP(=O)(c1ccc(N(C)C)cc1)C(O)c1ccccc1F (centres undefined)	tim10-1 inh 43 | tim10-1 confirm inactive
CCOc1ccc(/C=C2/C(=O)N(c3ccc(OC)cc3)C(=S)N2CC(=O)OC)cc1OCC	tim10-1 inh 41.4 | tim10-1 confirm inactive
CC(C)CNS(=O)(=O)c1ccccc1C(=O)N1CCCCC1	none
O=C(C(Cc1ccccc1)n1cccc1)N1CCN(Cc2ccccc2)CC1 (centres undefined)	tim10-1 inh 42 | tim10-1 confirm inactive
O=C(Nc1cccc(S(=O)(=O)Nc2ccc(Cl)cc2)c1)c1cc2c(s1)CCCC2	tim10-1 inh 40 | tim10-1 confirm inactive
CCCCOP(=O)(c1ccc(N(C)C)cc1)C(O)c1ccc(OC)cc1 (centres undefined)	none
Cc1ccc(NC(=O)Cn2nc(C)cc2C)cc1	none
CC(=O)ON1C(C)(C)CC(OC(=O)c2ccccc2)CC1(C)C	none
Cc1nn(Cc2ccc(Cl)cc2Cl)c(C)c1NC(=O)c1nn(C)cc1Cl	tim10-1 inh 43.9 | tim10-1 confirm 37.7
CN1CCN(C(=S)NC(=O)/C=C/c2cccs2)CC1	none
CC(NCC(O)COCc1cccs1)C1CC2CCC1C2 (centres undefined)	none
Cc1ccc2nc(NC(=O)CN3C(=O)NC4(CCCCC4)C3=O)sc2c1	none (no result: NALP1 inh)
Cc1ccccc1NS(=O)(=O)c1nnc(NC(=O)c2ccccc2C)s1	none
Cc1nn(Cc2c(F)c(F)c(F)c(F)c2F)c(C)c1NC(=O)c1ccc(COc2ccc(Cl)cc2Cl)o1	tim10-1 inh 48.9 | tim10-1 confirm 40.9
Cc1ccc(C)c(Nc2cc(C)nc3ccccc23)c1	none (no result: NALP1 inh)
COc1ccc2c(COC(=O)CNC(=O)C34CC5CC(CC(C5)C3)C4)cc(=O)oc2c1	tim10-1 inh 42 (no result: NALP1 inh) | tim10-1 confirm inactive
CC(C)c1ccc(NC(=O)Nc2cc3sccc3n2C)cc1	tim10-1 inh 42 | tim10-1 confirm inactive
Cc1c2c(c(C)n1C)C(C(=O)NC1CCCCC1)N(Cc1ccccc1)C2=O (centres undefined)	tim10-1 inh 45.1 | tim10-1 confirm 39.0
O=C(COc1ccc(F)cc1)OCCN1CCOCC1	none
O=C(Nc1ccon1)c1cc2c(s1)CCCCCC2	tim10-1 inh 52 | tim10-1 confirm 40
COc1cccc(C(=O)CSc2nnnn2C2CCCCC2)c1	tim10-1 inh 44.1 | tim10-1 confirm 36.8
CCCCCCCCCC[n+]1cccc(C(=O)N(CC)CC)c1	none
COc1cc(/C=C(/C#N)C(=O)Nc2ccccc2)c(Br)cc1OCc1ccc(C(=O)O)cc1	tim10-1 inh 42.7 (no result: NALP1 inh) | tim10-1 confirm 39.9
CC(C)CN(C(=O)CN(C)C(=O)Cc1ccccc1Cl)c1c(N)n(CC(C)C)c(=O)[nH]c1=O	none
CC(C)CNC(=S)Nc1ccc(Oc2ccccc2)cc1	tim10-1 inh 43 | tim10-1 confirm inactive
O=C(CSc1nc2c(oc3ccccc32)c(=O)n1CC1CCCO1)NCc1ccc(F)cc1 (centres undefined)	none (no result: NALP1 inh)
Cc1ccc(NC(=O)COC(=O)Cn2cnc3ccccc32)c(C)c1	none (no result: NALP1 inh)
Cc1ccnc2c1ccc1cccnc12	tim10-1 inh 42 (no result: NALP1 inh) | tim10-1 confirm inactive
O=C(NNC(=O)c1ccc(Oc2cc(Cl)cc(Cl)c2)o1)c1ccccc1	none
